According to PubChem BioAssay (NCATS):
Records with an inconclusive call do not appear. Values without a mark were called inactive. The source made the active and inactive calls. The call rests on the fitted dose curve; in most records, active means well fitted inhibition curve with a large enough effect; inconclusive means small, poorly fitted or top-dose-only effect; inactive means flat fitted curve, though single readings scatter.

These molecules were tested on Zika virus NS2B-NS3 protease (assay: Primary screen GU AMC qHTS for Zika virus inhibitors (AID 1347154;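 further: 0% = no-inhibitor control and -100% = no-enzyme control; nearly all actives have a fitted effect of over 70% in size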)). Conditions: Zika NS2B-NS3 unlinked protease, AMC fluorogenic substrate; series mostly up to 54.1 µM; activity change, negative = inhibition: at the top concentration.
How it was run: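 Unlinked Zika NS2B hydrophilic domain/NS3 protease domain noncovalent complex (25 nM final) in 10 mM Tris-HCl pH 8.0, 0.01% Tween 20, with AMC peptide substrate. Fluorescence (ex 340, em 450 nm) change over 15 min, room temperature; percent inhibition fitted to 4-parameter Hill equation.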
For `O=C(OOC(=O)c1ccccc1)c1ccccc1`, the “activity change, negative = inhibition” value was -3.25%.
With `OCc1ccc(Cl)cc1Cl` the “activity change, negative = inhibition” value was -3.48%.
`COc1ccc(NS(=O)(=O)c2ccc(N)cc2)nn1` was tested, and the “activity change, negative = inhibition” value was -2.86%.
`Cc1ncc(CO)c(CN)c1O` was tested, and the “activity change, negative = inhibition” value was -11.9%.
In the case of `COc1ccccc1OCC(O)CO` (configuration not stated), the “activity change, negative = inhibition” value is reported as -1.33%.
In the case of `CCCCCOC(=O)Nc1nc(=O)n([C@@H]2O[C@H](C)[C@@H](O)[C@H]2O)cc1F`, the “activity change, negative = inhibition” value is reported as -3.55%.
For `CCN1CC(CCN2CCOCC2)C(c2ccccc2)(c2ccccc2)C1=O` (configuration not stated), the “activity change, negative = inhibition” value was 5.32%.
For `O=C(NCC(O)CO)c1c(I)c(C(=O)NCC(O)CO)c(I)c(N(CCO)C(=O)CO)c1I` (configuration not stated), the “activity change, negative = inhibition” value was -0.492%.
In the case of `CC1CCN(CCCC(=O)c2ccc(F)cc2)CC1`, the Potency is reported as “inactive”.
`CC1CC(OC(=O)c2ccccc2O)CC(C)(C)C1` (configuration not stated) was tested, and the “activity change, negative = inhibition” value was 0.356%.
With `Cc1c(Cn2ccnc2)c2ccccc2n1CCC(=O)O` the “activity change, negative = inhibition” value was -1.7%.
In the case of `CC(=O)NS(=O)(=O)c1ccc(N)cc1`, the “activity change, negative = inhibition” value is reported as 1.6%.
`Cc1ccsc1C(=CCCN1CCC[C@@H](C(=O)O)C1)c1sccc1C` was tested, and the “activity change, negative = inhibition” value was 12.1%.
With `Cc1ccc(C(C)C)c(O)c1` the “activity change, negative = inhibition” value was 0.0404%.
For `Nc1ccc(C(=O)Oc2ccccc2)c(O)c1`, the “activity change, negative = inhibition” value was -3.07%.
In the case of `C[C@H]1COc2c(C3(N)CC3)c(F)cc3c(=O)c(C(=O)O)cn1c23`, the “activity change, negative = inhibition” value is reported as 0.638%.
With `CC(O)CCCCn1c(=O)c2c(ncn2C)n(C)c1=O` (configuration not stated) the “activity change, negative = inhibition” value was 1.56%.
`CNCc1ccccc1` was tested, and the “activity change, negative = inhibition” value was 2.73%.
For `NC(=O)NS(=O)(=O)c1ccc(N)cc1`, the “activity change, negative = inhibition” value was -5.53%.
`CC[N+](CC)(CC(=O)Nc1c(C)cccc1C)Cc1ccccc1` was tested, and the “activity change, negative = inhibition” value was -5.06%.
`O=C1c2ccccc2C(=O)C1c1ccc(Br)cc1` was tested, and the “activity change, negative = inhibition” value was -13.4%.
With `CC(C)CCCC(C)CCCC(C)CCCCC(C)CCCC(C)CCCC(C)C` (configuration not stated) the “activity change, negative = inhibition” value was 0.976%.
With `O[C@@H]1CO[C@H]2[C@@H]1OC[C@@H]2O` the “activity change, negative = inhibition” value was -0.365%.
In the case of `Cc1c(NC(=O)c2cccnc2)c(=O)n(-c2ccccc2)n1C`, the “activity change, negative = inhibition” value is reported as -4.3%.
For `CC(C(=O)O)c1ccc2c(c1)Cc1cccnc1O2` (configuration not stated), the “activity change, negative = inhibition” value was -1.36%.
In the case of `O=C1CC[C@@H](C(=O)O)N1`, the “activity change, negative = inhibition” value is reported as 1.35%.
`CCCOC(=O)c1ccc(N)cc1` was tested, and the “activity change, negative = inhibition” value was -0.834%.
In the case of `O=C(c1ccccc1)C(O)c1ccccc1` (configuration not stated), the “activity change, negative = inhibition” value is reported as -3.72%.
In the case of `C[N+](C)(C)CC(O)CC(=O)[O-]` (configuration not stated), the “activity change, negative = inhibition” value is reported as -0.987%.
With `COC(=O)c1cccnc1` the “activity change, negative = inhibition” value was -2.98%.
For `O=C(O)c1cc(=O)c2ccccc2o1`, the “activity change, negative = inhibition” value was -1.26%.
For `C1CCN2C[C@@H]3C[C@@H](CN4CCCC[C@@H]34)[C@H]2C1`, the “activity change, negative = inhibition” value was 4.22%.
With `CN1CCN(C(=O)C2CCCCC2)CC1` the “activity change, negative = inhibition” value was -5.2%.
For `NC(=O)CC[C@@H](N)C(=O)O`, the “activity change, negative = inhibition” value was 3.92%.
In the case of `NC(=O)c1ccc([N+](=O)[O-])cc1Cl`, the “activity change, negative = inhibition” value is reported as -3.29%.
In the case of `CO[C@@]1(NC(=O)C(C(=O)O)c2ccc(O)cc2)C(=O)N2C(C(=O)O)=C(CSc3nnnn3C)CO[C@@H]21` (some centres not stated), the “activity change, negative = inhibition” value is reported as -5.11%.
`C/C(=C(\CCO)SS/C(CCO)=C(\C)N(C=O)Cc1cnc(C)nc1N)N(C=O)Cc1cnc(C)nc1N` was tested, and the “activity change, negative = inhibition” value was 2.62%.
